High-throughput results from PubChem.
A selection: hits, their analogues and other compounds. The true share with any hit is near 4.7%.
TIM10 inh: inhibits growth of TIM10 yeast strain. inhibition, % at 10 µM. AID 463195. S. cerevisiae TIM10 strain growth, BacTiter-Glo luminescence, 24 h. 1.4% of 330,000 active;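 active = inhibition of 40% or more at the single tested concentration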;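 note: wild-type TIM10 isogenic control strain grown at permissive 25 °C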
SKKanGAS inh: blocks kanamycin growth of S. pyogenes SKKanGAS strain. BacTiter-Glo, 6 h. 1.3% of 300,000 active. inhibition, % at 7.5 µM;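 active = mean replicate score, as percent of positive control median, at least 50; inconclusive = mean below 50 but one replicate at or above 50; inactive = mean and every replicate below 50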;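 note: strain carries kanamycin resistance gene driven by streptokinase promoter and grows in 40 µg/ml kanamycin; loss of luminescence reflects streptokinase promoter inhibition or plain growth inhibition; 0% = median of DMSO wells and 100% = positive control at its reference dose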
PfHsp90 set2: reduces growth (ATP signal) of yeast expressing P. falciparum Hsp90; inhibition, % at 9.4 µM; 0.32% of 310,000 active; S. cerevisiae expressing PfHsp90, BacTiter-Glo ATP, 48 h; yeast lacking PDR1 and PDR3 efflux regulators;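 active = every replicate shows inhibition above about 80%, whatever the replicate mean, limit read from the data; inconclusive = mean inhibition reaches the set limit but some replicate falls short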;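 note: 0% = DMSO neutral controls and 100% = 20 µM radicicol positive controls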
Calb FLC: affects C. albicans growth with fluconazole; C. albicans CaCi-2 (fluconazole-resistant clinical isolate) + fluconazole, Alamar Blue growth, 48 h; growth inhibition, % (test concentration not listed); 0.57% of 300,000 active; AID 1979;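 active = growth inhibition above about 58% in most replicates, limit read from the data, passing the limit was not always enough; inconclusive = exactly half the replicates above a set limit; inactive = most replicates below a set limit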;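 note: all wells also contain fluconazole at 8 µg/ml as a sub-toxic cotreatment; 0% = median of DMSO wells and 100% = median of geldanamycin control wells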
tim10-1 inh: tim10-1 yeast growth inhibition; S. cerevisiae tim10-1 ts strain growth, BacTiter-Glo, 24 h; inhibition, % at 20 µM; 2.2% of 330,000 active; AID 463190;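 active = inhibition of at least 40%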;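 note: mutant grown at 25 °C; 0% = DMSO wells with yeast and 100% = wells holding no yeast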
tim23-1 inh: tim23-1 yeast growth inhibition; 1.3% of 330,000 active; inhibition, % at 20 µM; AID 463212; S. cerevisiae tim23-1 growth, BacTiter-Glo luminescence, 24 h;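 active = growth inhibition of the mutant yeast at or above 50%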;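 note: temperature-sensitive mutant grown at 25 °C; plate controls were DMSO-treated mutant yeast for no effect and medium wells lacking yeast for full effect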
tim10-1 confirm: tim10-1 yeast growth inhibition, confirmed | shares compounds with tim10-1 inh | 56% of 7,400 active | S. cerevisiae tim10-1 ts strain growth, BacTiter-Glo, 24 h | inhibition, % at 20 µM;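 active = inhibition of yeast growth at or above a set limit in either of two repeat tests at 20 µM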;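 note: tim10-1 mutant grown at permissive 25 °C to find synthetic lethal compounds; 0% = DMSO yeast wells and 100% = medium wells without yeast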
* marks the source's active call; other numbers are inactive results; ? = inconclusive; · = not tested or not shown.

SMILES	TIM10 inh	SKKanGAS inh	PfHsp90 set2	Calb FLC	tim10-1 inh	tim23-1 inh	tim10-1 confirm
CC1CC(C)CN(C(=O)COC(=O)c2ccc(S(=O)(=O)N(C)c3ccccc3)cc2)C1 (stereo not given)	22	·	·	·	0	12	·
O=c1c(O)c(-c2ccccc2)oc2ccccc12	·	·	-13	·	·	·	·
CCC1CCC(C(=O)NC(C(=O)NCCN2CCOCC2)C(C)C)CC1 (stereo not given)	0	7	10	-7	-2	4	·
N/C(=N\OC(=O)c1ccccc1)c1ccccn1	18	3	34	3	24	33	·
c1ccc(C(NCCNC(c2ccccc2)c2ccccc2)c2ccccc2)cc1	19	105*	-16	-4	43*	21	19
O=C(NCc1ccccc1F)Nc1ccc([N+](=O)[O-])cc1	1	13	27	-34	3	0	·
Cc1cccc(CSC(Nc2ccc(F)cc2)=C(C#N)C#N)c1	24	20	-1	46	44*	25	28
Cc1ccc(SCc2[nH]nc3c2C(c2ccc(C)o2)C(C#N)=C(N)O3)cc1 (stereo not given)	23	·	0	15	42*	41	38*
Cc1ccc(Nc2nc(N)nc(CN3CCN(c4ccccc4)CC3)n2)cc1Cl	22	87*	16	31	45*	45	21
CN1CC(c2ccccc2)C2(SC(=S)N(Cc3ccco3)C2=O)C12C(=O)Nc1ccccc12 (stereo not given)	13	13	·	-7	44*	19	16
O=C(Cn1c(=O)oc2ccccc21)NCC1COc2ccccc2O1 (stereo not given)	6	-2	-21	1	4	2	·
CCOc1ccc(C(=O)CN2CCN(S(=O)(=O)c3ccc(OC)cc3)CC2)cc1	23	2	17	2	42*	48	42*
CC(C)C(=O)Nc1ccc(-c2nc3ccccc3c(=O)o2)cc1	38	1	1	5	56*	37	41*
CCCOc1ccc(NC(=O)CC2C(=O)N(CC)C(=S)N2Cc2cccs2)cc1 (stereo not given)	14	3	25	3	50*	10	35*
CC(=O)N1CCN(c2nc(CC(C)C)c3c(c2C#N)CCC3)CC1	23	-1	-2	15	49*	26	16
COCC(=O)OCC(=O)N1N=C(c2ccc(Cl)cc2)CC1c1ccco1 (stereo not given)	26	-2	·	4	29	22	·
Cn1ncc2c(Nc3ccc(Br)cc3)nc(Nc3ccc(Br)cc3)nc21	33	106*	-21	9	57*	41	28*
O=S(=O)(c1ccc(Cl)c(NC(=S)Nc2ccccc2N2CCOCC2)c1)N1CCOCC1	14	2	-10	-18	33	29	·
COc1ccccc1N1CCN(C(=O)CCCN2C(=O)c3cccc4cccc(c34)C2=O)CC1	28	2	-19	6	45*	31	27
Cc1ccc(NC(=O)Nc2cc(C(F)(F)F)c[nH]c2=O)cc1	9	1	-20	-2	-20	1	·
COC(=O)c1ccc(N2CCN(S(=O)(=O)c3ccccc3)CC2)c([N+](=O)[O-])c1	3	0	-14	-1	42*	30	15
CSCc1ccc(C(=O)NC2CC(C)(C)Cc3c2cnn3-c2ccc(F)cc2)o1 (stereo not given)	25	1	19	-4	41*	38	13
Cc1cc(C)n(CC(O)Cn2c3ccc(Br)cc3c3cc(Br)ccc32)c(=O)n1 (stereo not given)	23	29	-7	-17	56*	46	52*
COc1cc(NC(=O)CCc2nnc3ccc(N4CCOCC4)nn23)cc(OC)c1OC	-7	-6	-13	-9	-9	-16	·
Cc1ccccc1C(=O)NC(=S)Nc1ccccc1N1CCCC1	37	10	-4	3	51*	47	37*
COc1ccc(/C=C/C(=O)NCC(=O)N/N=C(/C)c2ccc(Cl)cc2)cc1	-6	-1	2	-9	9	-5	·
CC1=C/C(=C(/c2cc(C)c(O)c(Br)c2)c2ccccc2S(=O)(=O)O)C=C(Br)C1=O	38	41	18	36	54*	50	44*
COC(=O)c1ccc(CN(c2ccccn2)S(=O)(=O)c2ccccc2)cc1	·	-3	·	-25	·	·	·
